Measured values taken from the supplement of paper PMC4100887.
Counter-ions that a name gives are not always drawn. ± gives the standard deviation of the averaged measurements.

Columns and labels:
[1] = tested on: IMR-90; assay: relative cell viability (ATPlite) vs untreated control (fraction); higher = less toxic; conditions: 1 µM; 72 h
[2] = tested on: K562; assay: as above; conditions: 1 µM; 72 h
[3] = tested on: K562; assay: relative cell viability (ATPlite) vs untreated control, with imatinib (fraction); higher = less toxic; conditions: 1 µM; 72 h; imatinib 0.125 µM

Structure (SMILES)	relative cell viability [1]	relative cell viability [2]	relative cell viability [3]
N#C/C(=C(/N)Sc1ccccc1N)c1cccc(C(O)c2ccncc2)c1 (centres undefined) [MEK Inhibitor I]	1.02 ± 0.1	0.732 ± 0.045	0.581 ± 0.03
COc1cc2c(cc1OC)-c1[nH]nc(Nc3cccc(F)c3)c1C2 [PDGF Receptor Tyrosine Kinase Inhibitor IV]	0.43 ± 0.07	0.0468 ± 0.0021	0.0404 ± 0.0032
O=Nc1c(-c2c(O)[nH]c3cc(Br)ccc23)[nH]c2ccccc12 [GSK-3 Inhibitor IX]	0.935 ± 0.077	0.779 ± 0.036	0.599 ± 0.044
COc1ccc2nc3n[nH]c(C)c3c(NCCOCCO)c2c1	1 ± 0.077	1.02 ± 0.064	0.843 ± 0.066
NC(=O)c1ccc2nc(-c3ccc(Oc4ccc(Cl)cc4)cc3)[nH]c2c1 [Chk2 Inhibitor II]	1.05 ± 0.097	0.778 ± 0.061	0.681 ± 0.027
CN[C@@H]1C[C@H]2O[C@@](C)([C@@H]1OC)n1c3ccccc3c3c4c(c5c6ccccc6n2c5c31)C(=O)N[C@H]4O	0.101 ± 0.021	0.18 ± 0.048	0.14 ± 0.026
O=C1C(=Cc2ccc(O)cc2)C2=Nc3ccccc3C2=C1C1=C2C(=Nc3ccccc32)C(=Cc2ccc(O)cc2)C1=O [Scytonemin, Lyngbya sp.]	0.834 ± 0.054	0.986 ± 0.052	0.821 ± 0.089
Cc1ccc(S(=O)(=O)/C=C/C#N)cc1	1.01 ± 0.032	0.721 ± 0.15	0.697 ± 0.14
COc1cc2ncn(-c3cc(OCc4ccccc4S(C)(=O)=O)c(C#N)s3)c2cc1OC [IKK-3 Inhibitor IX]	1.02 ± 0.11	0.843 ± 0.084	0.764 ± 0.036
Cc1cncc2cccc(S(=O)(=O)N3CCCN(C(=O)CN)C[C@@H]3C)c12 [Rho Kinase Inhibitor IV]	1.05 ± 0.12	0.809 ± 0.065	0.669 ± 0.031
CCN(CC)C(=O)c1ccc(Nc2nc(OCC3CCCCC3)c3[nH]cnc3n2)cc1 [Cdk2 Inhibitor IV, NU6140]	1.03 ± 0.076	0.775 ± 0.041	0.672 ± 0.031
O=C(O)c1ccc2c3c1cccc3c(=O)n1c3ccccc3nc21	0.961 ± 0.12	0.947 ± 0.051	0.811 ± 0.088
CC[C@H](CO)Nc1nc(NCc2ccccc2O)c2ncn(C(C)C)c2n1 [Olomoucine II]	1.07 ± 0.073	0.758 ± 0.02	0.715 ± 0.028
NC(=O)Nc1cc(-c2ccccc2)sc1C(N)=O [IKK-2 Inhibitor XI]	0.982 ± 0.094	0.983 ± 0.09	0.802 ± 0.037
Oc1cccc(-c2nc(N3CCOCC3)c3oc4ncccc4c3n2)c1	0.958 ± 0.099	0.741 ± 0.015	0.513 ± 0.045
COc1ccc2c(c1)c(C1=C(c3c[nH]c4ccccc34)C(=O)NC1=O)cn2CCCN(C)C	0.969 ± 0.082	0.872 ± 0.06	0.755 ± 0.051
CC(C)(C)c1nc2c3cc[nH]c(=O)c3c3cc(F)ccc3c2[nH]1 [JAK Inhibitor I]	1.01 ± 0.045	0.796 ± 0.072	0.72 ± 0.035

Structure (SMILES)	relative cell viability [1]	relative cell viability [2]	relative cell viability [3]
O=C1NC(=O)c2c1c1c3ccccc3[nH]c1n1cncc21 [Isogranulatimide]	1.01 ± 0.063	0.837 ± 0.077	0.773 ± 0.049
Cn1c2ccccc2c2c3c(c4c5ccccc5n(CCC#N)c4c21)CNC3=O	1.03 ± 0.093	0.854 ± 0.1	0.739 ± 0.048
Cn1c(O)c(-c2[nH]c3ccccc3c2N=O)c2ccc(Br)cc21 [GSK-3 Inhibitor IX, Control, MeBIO]	0.976 ± 0.047	0.964 ± 0.014	0.8454 ± 0.0073
N#Cc1c(C2CCNCC2)cc(-c2c(O)cccc2OCC2CC2)nc1N [IKK-2 Inhibitor VIII]	1.01 ± 0.12	0.871 ± 0.048	0.718 ± 0.021
Cc1cc(Nc2nc(-c3ccccc3)nc3ccccc23)n[nH]1 [GSK-3 Inhibitor XIII]	1 ± 0.059	0.937 ± 0.041	0.711 ± 0.034
Cn1nc2c3c(cccc31)C(=O)c1ccccc1-2 [JNK Inhibitor, Negative Control]	1.02 ± 0.11	0.869 ± 0.083	0.733 ± 0.038
c1ccc(-c2n[nH]c3c2oc2ccccc23)cc1	0.943 ± 0.083	0.868 ± 0.038	0.732 ± 0.04
COc1cc2ncnc(Nc3ccc(Oc4ccccc4)cc3)c2cc1OC [Src Kinase Inhibitor I]	0.956 ± 0.063	0.839 ± 0.088	0.692 ± 0.05
COc1ccc(-c2cnc3c(-c4ccsc4)cnn3c2)cc1 [VEGF Receptor 2 Kinase Inhibitor IV]	0.993 ± 0.1	0.893 ± 0.072	0.726 ± 0.067
O=C(c1ccc(Nc2nccc(-c3cc4ccccc4s3)n2)cc1)N1CCC(N2CCCC2)CC1 [IKK Inhibitor VII]	0.972 ± 0.066	0.773 ± 0.022	0.632 ± 0.031
Nc1nccc(-c2c(-c3ccc(F)cc3)ncn2C2CCNCC2)n1	0.923 ± 0.084	0.755 ± 0.05	0.662 ± 0.046
Cn1cnc2cc3c(Nc4cccc(Br)c4)ncnc3cc21	0.973 ± 0.054	1.02 ± 0.078	0.874 ± 0.02
Cn1cc(C2=C(c3cn(CCCSC(=N)N)c4ccccc34)C(=O)NC2=O)c2ccccc21	0.967 ± 0.2	0.834 ± 0.1	0.733 ± 0.062
COc1cc(SC)ccc1C(=O)N1CCC(Cc2ccccc2)CC1 [p38 MAP Kinase Inhibitor VI, JX401]	1.03 ± 0.094	0.807 ± 0.042	0.716 ± 0.023
O=c1[nH][nH]c2nnc(-c3c(-c4ccccc4)nn4ccccc34)cc12 [ERK Inhibitor II, Negative control]	0.966 ± 0.077	0.833 ± 0.086	0.758 ± 0.019
NCCCn1cc(C2=C(c3c[nH]c4ccccc34)C(=O)NC2=O)c2ccccc21 [Bisindolylmaleimide III, Hydrochloride]	1.06 ± 0.088	0.88 ± 0.058	0.776 ± 0.042
